Reference: PubChem BioAssay AID1445 (SRMLSC, 2008)
Screen size: about 220,000 compounds; about 910 (0.41%) were called active.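 The calls were made as follows: active = primary inhibition above the hit cutoff, then over 50% inhibition at one or more dose response concentrations (cut at about 23% in these data, passing the limit was not always enough); inconclusive = conflicting primary data, or primary hits not chosen for dose response; inactive = low primary inhibition, or under 50% at every dose.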 Only a selection was taken, and actives are over-represented in it overall. Entries with a potency or affinity are not part of this list.

Each molecule was assayed against Aminopeptidase N (Plasmodium falciparum (isolate 3D7)) (UniProt O96935) (assay: malaria alanyl aminopeptidase activity blockers – biochemical, fluorogenic H-Leu-NHMec substrate, 1536-well (AID 1445;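 also: plate controls were DMSO full reaction for no effect and no enzyme background for full effect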)). Conditions: recombinant M1AAP, H-Leu-NHMec fluorogenic kinetic assay; at 30 µM, hits give high values unless noted.
Aminopeptidase N (Plasmodium falciparum (isolate 3D7)), sequence (O96935 whole entry, looked up): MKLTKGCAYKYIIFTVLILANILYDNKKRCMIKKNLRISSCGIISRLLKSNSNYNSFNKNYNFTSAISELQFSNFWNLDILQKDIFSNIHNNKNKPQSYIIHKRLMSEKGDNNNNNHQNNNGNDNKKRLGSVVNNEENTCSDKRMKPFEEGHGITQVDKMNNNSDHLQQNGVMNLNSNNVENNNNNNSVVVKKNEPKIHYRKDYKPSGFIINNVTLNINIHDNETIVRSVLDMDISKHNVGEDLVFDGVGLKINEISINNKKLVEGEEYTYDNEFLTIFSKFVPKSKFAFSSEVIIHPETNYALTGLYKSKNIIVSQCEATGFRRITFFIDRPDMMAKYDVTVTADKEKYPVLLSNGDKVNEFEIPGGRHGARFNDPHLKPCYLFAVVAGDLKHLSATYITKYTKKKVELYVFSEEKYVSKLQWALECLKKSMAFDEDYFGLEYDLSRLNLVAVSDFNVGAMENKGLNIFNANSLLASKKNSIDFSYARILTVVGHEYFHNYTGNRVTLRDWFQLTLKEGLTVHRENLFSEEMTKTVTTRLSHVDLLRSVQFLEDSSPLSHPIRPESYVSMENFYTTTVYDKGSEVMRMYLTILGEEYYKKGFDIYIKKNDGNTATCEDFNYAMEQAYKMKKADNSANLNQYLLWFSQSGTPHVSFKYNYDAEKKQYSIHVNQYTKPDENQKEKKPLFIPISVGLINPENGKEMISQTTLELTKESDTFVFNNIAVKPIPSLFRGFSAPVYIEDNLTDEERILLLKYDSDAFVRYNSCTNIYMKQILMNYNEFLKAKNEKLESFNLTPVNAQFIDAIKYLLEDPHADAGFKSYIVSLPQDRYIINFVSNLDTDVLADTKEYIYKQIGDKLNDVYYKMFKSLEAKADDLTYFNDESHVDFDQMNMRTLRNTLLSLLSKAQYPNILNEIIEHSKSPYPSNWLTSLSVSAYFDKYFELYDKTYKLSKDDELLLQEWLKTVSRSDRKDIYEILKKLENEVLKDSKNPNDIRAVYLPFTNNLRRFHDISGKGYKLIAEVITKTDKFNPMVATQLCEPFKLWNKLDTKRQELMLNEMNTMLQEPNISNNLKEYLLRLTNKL

Question: With `CCOc1cc(/C=C2/NC(=O)N(Cc3ccccc3F)C2=O)ccc1O` as the molecule, how does the inhibition read?
Answer: 9.55% (inactive)

Question: Which inhibition does the source give for `N=C1/C(=C\c2ccc(-c3cccc(Cl)c3)o2)C(=O)N=C2SC=C(c3ccccc3)N12` here?
Answer: 15.9% (inactive)

Question: Which inhibition does the source give for `COc1ccc(S(=O)(=O)Nc2ccc(O)c(Sc3ncn[nH]3)c2)cc1` here?
Answer: 18% (inactive)

Question: Which inhibition does the source give for `Cc1cc(N2CCCC2)c(C)cc1C=O` here?
Answer: 17.1% (inactive)

Question: How did the inhibition turn out when `CN(C)C1=NC(=O)/C(=C\c2ccccc2)S1` was run?
Answer: 3.5% (inactive)

Question: How did the inhibition turn out when `Cc1nc(S/C(=C/c2ccc(-c3cccc(Cl)c3)o2)C(=O)O)n[nH]1` was run?
Answer: -8.13% (inactive)

Question: Which inhibition does the source give for `Cc1ccc(C(=O)N2CCCC(c3ccc(Cl)cc3)=N2)cc1` here?
Answer: -2.39% (inactive)

Question: `CC1(CC(=O)N/N=C/c2cc(Br)c(O)cc2O)OCCO1` was tested. Which inhibition did it give?
Answer: 31.5% (active)

Question: For `S=C(NCCCn1ccnc1)NC1CCCCC1`, which inhibition is on record?
Answer: 6.56% (inactive)

Question: With `Cc1oc(C(=O)O)cc1COc1ccc2c3c(c(=O)oc2c1)CCC3` as the molecule, how does the inhibition read?
Answer: 5.26% (inactive)

Question: How did the inhibition turn out when `O=C(O)CSc1nc(-c2ccccc2)nc2c1oc1ccccc12` was run?
Answer: 8.15% (inactive)

Question: Which inhibition does the source give for `Cc1ccccc1NC(=O)CN1C(=O)S/C(=C\c2ccc(-c3cccc(C(=O)O)c3C)o2)C1=O` here?
Answer: -2.06% (inactive)

Question: With `C[N+]1(CC(=O)OC2CCCCCCCCCCC2)CCCC1` as the molecule, how does the inhibition read?
Answer: 32.9% (inactive)

Question: For `CCOC(=O)c1cc(-c2cc3ccccc3o2)nc2c1c(=O)[nH]c(=O)n2CCOC`, which inhibition is on record?
Answer: 6.31% (inactive)

Question: With `Cc1cc(NS(=O)(=O)c2ccc(Nc3nc(-c4sc(C)nc4C)cs3)cc2)no1` as the molecule, how does the inhibition read?
Answer: 23.9% (active)

Question: For `CCOC(=O)N(CC)OC(=O)Nc1ccc(Cl)cc1`, which inhibition is on record?
Answer: 2.39% (inactive)

Question: Which inhibition does the source give for `O=S(=O)(Nc1ccc(O)c(Sc2nc3ccccc3s2)c1)c1ccc(F)cc1` here?
Answer: 7.05% (inactive)

Question: How did the inhibition turn out when `O=C1N[C@@H](Cc2ccccc2)C(=O)N1CCN1CCOCC1` was run?
Answer: -7.62% (inactive)

Question: With `COc1cccc(NC(=O)C2CCN(S(=O)(=O)c3ccc4c(c3)OCCO4)CC2)c1` as the molecule, how does the inhibition read?
Answer: 43% (active)

Question: For `CCOC(=O)NC(=O)/C(C#N)=N\Nc1cccc(Cl)c1`, which inhibition is on record?
Answer: 1.92% (inactive)

Question: Which inhibition does the source give for `O=C1CS/C(=C/C(=O)c2ccccc2)N1` here?
Answer: 25.3% (active)

Question: Which inhibition does the source give for `O=C(Nc1ccncc1)Nc1ccccn1` here?
Answer: 3.11% (inactive)

Question: How did the inhibition turn out when `Cc1cc(S(=O)(=O)Nc2cccc(Cl)c2)c(C)s1` was run?
Answer: 7.05% (inactive)

Question: For `CCOC(=O)CC(NC(=O)c1ccc(C)cc1)c1ccc(OC)cc1` (stereo unspecified), which inhibition is on record?
Answer: 5.77% (inactive)

Question: For `CCCC[C@@H]1CNC(=S)N1CCCc1cc(OC)c(OC)c(OC)c1`, which inhibition is on record?
Answer: 2.36% (inactive)

Question: For `Cc1cccc(N2C(N)=C(C#N)C(C#N)(C#N)C2c2ccccc2)c1` (stereo unspecified), which inhibition is on record?
Answer: 7.85% (inactive)

Question: `Cc1ccc(NS(=O)(=O)Cc2ccccc2)nc1` was tested. Which inhibition did it give?
Answer: 5.38% (inactive)

Question: Which inhibition does the source give for `CC(C)c1cc(C(=O)Nc2sc3c(c2C#N)CCC3)no1` here?
Answer: 20.6% (inactive)

Question: `COc1cc(/C=N/N=C2/NC(=O)C(CC(=O)O)S2)ccc1OCc1ccc(Cl)cc1` (stereo unspecified) was tested. Which inhibition did it give?
Answer: 21.8% (inactive)

Question: `c1ccc(-c2nc3nc4ccccc4nc3n2CC2CCCO2)cc1` (stereo unspecified) was tested. Which inhibition did it give?
Answer: 15.8% (inactive)

Question: Which inhibition does the source give for `O=C(Nc1nc2c(Br)cc(Br)cc2c(=O)s1)c1ccco1` here?
Answer: 3.61% (inactive)

Question: For `O=C(O)Cn1cc(/C=N/NC(=O)c2cc3cc(Br)ccc3o2)c2ccccc21`, which inhibition is on record?
Answer: 18.5% (inactive)

Question: How did the inhibition turn out when `COc1cc(C(=O)Nc2ccc([N+](=O)[O-])cn2)cc(OC)c1OC` was run?
Answer: 13.8% (inactive)

Question: Which inhibition does the source give for `CC(=O)Nc1ccc(NC(=O)c2ccccc2S(=O)(=O)c2ccccc2[N+](=O)[O-])cc1` here?
Answer: 6.51% (inactive)

Question: With `Cc1ccc(-n2nnnc2SCC(=O)Nc2ccccc2-c2ccccc2)cc1C` as the molecule, how does the inhibition read?
Answer: -2.36% (inactive)

Question: For `CC(=O)c1ccc(-c2ccc(/C=C(/Sc3n[nH]c(C)n3)C(=O)O)o2)cc1`, which inhibition is on record?
Answer: 5.19% (inactive)

Question: For `Cc1cccc(N2CCN(C(=O)CC(NC(=O)c3ccccc3)c3ccccc3)CC2C)c1` (stereo unspecified), which inhibition is on record?
Answer: -5.51% (inactive)

Question: `O=C(COc1cccc2cccnc12)Nc1ccccc1` was tested. Which inhibition did it give?
Answer: -0.06% (inactive)

Question: Which inhibition does the source give for `O=C(CNC(=S)N(Cc1ccccc1)Cc1cccnc1)NCCc1ccccc1` here?
Answer: -4.94% (inactive)

Question: With `CCOC(=O)COc1ccc(/C=C/[N+](=O)[O-])c(OCC(=O)OCC)c1` as the molecule, how does the inhibition read?
Answer: 1.07% (inactive)

Question: With `CCN1C(=S)SC(=O)C1=C1C=C(C)OC(C)=C1` as the molecule, how does the inhibition read?
Answer: 0.47% (inactive)

Question: `COc1cccc(OC)c1C(=O)Nn1c(-c2cccc(C)c2)nc2ccccc2c1=O` was tested. Which inhibition did it give?
Answer: 6.13% (inactive)

Question: `FC(F)(F)c1ccccc1CN1CCN(C2CCCCCC2)CC1` was tested. Which inhibition did it give?
Answer: 3.5% (inactive)

Question: With `O=C(Nc1ccc(N2CCCCCC2)cc1)c1ccccc1Cl` as the molecule, how does the inhibition read?
Answer: -5.82% (inactive)

Question: `O=C(CN1C(=O)/C(=C/c2ccccc2)SC1=S)NNC(=O)c1ccccc1O` was tested. Which inhibition did it give?
Answer: 6.33% (inactive)

Question: How did the inhibition turn out when `CC(=O)Nc1ccc(S(=O)(=O)Oc2cccc(/C=C3\SC(N)=NC3=O)c2)cc1` was run?
Answer: -0.74% (inactive)

Question: With `CCNC(=O)COc1ccc(/C=N/NC(=O)c2cccnc2)cc1OC` as the molecule, how does the inhibition read?
Answer: 3.71% (inactive)

Question: Which inhibition does the source give for `O=C(O)COc1ccccc1/C=N/NC(=O)CSc1nnc(SCc2ccccc2)s1` here?
Answer: 14.1% (inactive)

Question: How did the inhibition turn out when `O=[N+]([O-])c1cc(Cl)ccc1-c1nc(-c2ccncc2)no1` was run?
Answer: 3.23% (inactive)

Question: With `CCOc1cccc(OCCOCCn2cnc3ccccc3c2=O)c1` as the molecule, how does the inhibition read?
Answer: 0.65% (inactive)

Question: With `COc1ccc(Cl)cc1NC(=S)N1CCN(S(C)(=O)=O)CC1` as the molecule, how does the inhibition read?
Answer: 5.32% (inactive)

Question: For `CC1CCC(C(C)C)C(OC(=O)COC(=O)c2cc(O)ccc2N)C1` (stereo unspecified), which inhibition is on record?
Answer: 6% (inactive)

Question: For `COc1ccc(C(=O)Nc2nc3nc(-c4ccccc4)cc(=O)n3[nH]2)cc1`, which inhibition is on record?
Answer: 10.9% (inactive)

Question: For `O=S(=O)(NCC(c1cccnc1)N1CCN(c2ccc(F)cc2)CC1)c1cccs1` (stereo unspecified), which inhibition is on record?
Answer: -1.2% (inactive)

Question: With `CCC(=O)Oc1ccc2c(C)cc(=O)oc2c1C(=O)CC` as the molecule, how does the inhibition read?
Answer: 1.59% (inactive)

Question: For `Cc1nnc2ccc(N3CCOCC3)nn12`, which inhibition is on record?
Answer: 0.92% (inactive)

Question: `COc1cc(/C=C2\SC(N)=NC2=O)ccc1OCC(=O)Nc1ccc(C)cc1` was tested. Which inhibition did it give?
Answer: 10% (inactive)

Question: With `CN(C)c1ccc(NC(=O)c2sc(SCC(=O)Nc3nccs3)nc2N)cc1` as the molecule, how does the inhibition read?
Answer: 25.2% (active)

Question: With `COC(=O)N/N=C\c1ccc(OC(=O)c2ccco2)cc1` as the molecule, how does the inhibition read?
Answer: 5.66% (inactive)

Question: `CCN(CC)c1cc(C)c2cc(NC(=O)c3ccc(Br)o3)ccc2n1` was tested. Which inhibition did it give?
Answer: 8.17% (inactive)

Question: `CC(=O)/C=C(\C)N=Nc1c(O)[nH]c2ccccc12` was tested. Which inhibition did it give?
Answer: 6.61% (inactive)
